This note sets out measurements from the supplement of paper PMC8975748.

Where a name gives a salt, the structure may show the parent alone. ± gives the standard deviation of the averaged measurements.

This assay relates to Saccharomyces cerevisiae BY4741 SeMeCo community. The assay can be described thus: mean cell size (pixel area) (pixels); higher = larger cells. To be noted: 10 µM; 24 h; SM minimal medium. In short, it runs like this: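 Mean cell pixel area per well was determined by automated confocal microscopy with Harmony analysis of paraformaldehyde-fixed cells. The cells, a Saccharomyces cerevisiae BY4741 community of four plasmids that each complement one auxotrophy and carry a fluorescent marker, were incubated for 24 h with drug at a final 10 µM in SM medium in 384-well plates. Numbers are averaged over 3 replicates. Same SeMeCo high-content imaging drug screen: Selleck FDA-approved drugs at 10 µM, 24 h in SM medium, 384-well plates, 3 replicates.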
`C=C[C@H]1CN2CC[C@H]1C[C@H]2[C@H](O)c1ccnc2ccccc12` [Cinchonidine]: the mean cell size amounted to 12.47 ± 0.048.

In turn, `CCN(C)C(=O)Oc1cccc([C@H](C)N(C)C)c1` [Rivastigmine] came in with a mean cell size of 12.7 ± 0.17.

In turn, `COC(=O)C1=CCCN(C)C1` [Arecoline HBr] came in with a mean cell size of 12.4 ± 0.29.

In the case of `C=CC[C@]1(O)CC[C@H]2[C@@H]3CCC4=CC(=O)CCC4=C3C=C[C@@]21C` [Altrenogest], the mean cell size stood at 12.58 ± 0.1.

In the case of `COc1ccc2c(c1)[C@]13CCCC[C@@H]1[C@H](C2)N(C)CC3` [Dextromethorphan hydrobromide hydrate], the mean cell size worked out at 12.5 ± 0.24.

The molecule `CC(=O)OCC1=C(C(=O)O)N2C(=O)[C@@H](N)[C@H]2SC1` [7-Aminocephalosporanic acid] came in with a mean cell size of 12.28 ± 0.11.

`CN1[C@@H]2CC[C@H]1C[C@@H](OC(=O)C(CO)c1ccccc1)C2` (stereo not given in full) [Atropine sulfate monohydrate] returned a mean cell size of 12.26 ± 0.093.

As to `Oc1cccc2cccnc12` [8-Hydroxyquinoline], the mean cell size worked out at 12.61 ± 0.039.

The molecule `CCOC(=O)Nc1ccc(NCc2ccc(F)cc2)cc1N` [Retigabine] had a mean cell size of 12.58 ± 0.12.

In turn, `CC1(C)S[C@@H]2[C@H](N)C(=O)N2[C@H]1C(=O)O` [6-Aminopenicillanic acid] returned a mean cell size of 12.1 ± 0.25.

As to `Cc1cc(C(C#N)c2ccc(Cl)cc2)c(Cl)cc1NC(=O)c1cc(I)cc(I)c1O` (stereo not given) [Closantel], the mean cell size was 12.3 ± 0.27.

In turn, `CN[C@@H]1[C@@H](O)[C@@H](O[C@@H]2[C@@H](O)[C@H](O[C@H]3O[C@H](CN)CC[C@H]3N)[C@@H](N)C[C@H]2N)OC[C@]1(C)O.CN[C@@H]1[C@@H](O)[C@@H](O[C@@H]2[C@@H](O)[C@H](O[C@H]3O[C@H]([C@@H](C)N)CC[C@H]3N)[C@@H](N)C[C@H]2N)OC[C@]1(C)O.CN[C@@H]1[C@@H](O)[C@@H](O[C@@H]2[C@@H](O)[C@H](O[C@H]3O[C@H]([C@@H](C)NC)CC[C@H]3N)[C@@H](N)C[C@H]2N)OC[C@]1(C)O` [Gentamicin Sulfate] gave a mean cell size of 12.1 ± 0.15.

Molecule `C=CCN1C[C@H](C(=O)N(CCCN(C)C)C(=O)NCC)C[C@@H]2c3cccc4[nH]cc(c34)C[C@H]21` [Cabergoline] had a mean cell size of 12.2 ± 0.17.

In the case of `O=C(O[C@H]1C[N+]2(CCCOc3ccccc3)CCC1CC2)C(O)(c1cccs1)c1cccs1` [Aclidinium Bromide], the mean cell size is 12.59 ± 0.061.

The molecule `NCCc1c[nH]c2ccc(O)cc12` [Serotonin HCl] showed a mean cell size of 12.2 ± 0.41.

Regarding `COc1ccc2[nH]cc(CCN)c2c1` [5-Methoxytryptamine], the mean cell size was 12.18 ± 0.062.

`NC(=O)CN1CCCC1=O` [Piracetam] returned a mean cell size of 12.47 ± 0.028.

On to `Cc1cc(O)ccc1Cl` [Chlorocresol], for which the mean cell size was 12.6 ± 0.13.

`C[N+]1(C)[C@@H]2C[C@@H](OC(=O)[C@H](CO)c3ccccc3)C[C@H]1[C@@H]1O[C@@H]12` [Methscopolamine] returned a mean cell size of 12.49 ± 0.031.

Regarding `CN1c2ccccc2C(NCCCCCCC(=O)O)c2ccc(Cl)cc2S1(=O)=O` (stereo not given) [Tianeptine sodium], the mean cell size was found to be 12.6 ± 0.24.

On to `CCOC(=O)Nc1ccc(NCc2ccc(F)cc2)cc1N` [Retigabine 2HCl], for which the mean cell size was determined as 12.5 ± 0.25.

`CC[C@H]1[C@@H]2C[C@H]3[C@@H]4N(C)c5ccccc5[C@]45C[C@@H]([C@@H]2[C@H]5O)N3[C@@H]1O` [Ajmaline] had a mean cell size of 12.1 ± 0.16.

`[O-][n+]1ccccc1[S-].[O-][n+]1ccccc1[S-].[Zn+2]` [Zinc Pyrithione] registered a mean cell size of 15.2 ± 0.23.

`N#Cc1nn(-c2c(Cl)cc(C(F)(F)F)cc2Cl)c(N)c1[S+]([O-])C(F)(F)F` (stereo not given) [Fipronil]: the mean cell size is 12.3 ± 0.2.

Regarding `CCN(C)C(=O)Oc1cccc([C@H](C)N(C)C)c1` [Rivastigmine Tartrate], the mean cell size was determined as 12.38 ± 0.056.

Molecule `C#C[C@]1(O)C=C[C@H]2[C@@H]3CCC4=CC(=O)CC[C@@H]4[C@H]3CC[C@@]21CC` [Gestodene] had a mean cell size of 12.5 ± 0.17.

Consider `Nc1ccncc1` [4-Aminopyridine], for which the mean cell size amounted to 12.2 ± 0.16.

As for `CC(C)(O)C(Cl)(Cl)Cl` [Chlorobutanol], the mean cell size came out at 12.5 ± 0.16.

Take `CCN(CC)CCOC(=O)C(O)(c1ccccc1)c1ccccc1` [Benactyzine hydrochloride]: the mean cell size was 12.4 ± 0.051.

`O=[N+]([O-])C(Br)(CO)CO` [Bronopol] showed a mean cell size of 12.2 ± 0.43.

Consider `CC[C@H]1CN2CC[C@]3(C(=O)Nc4ccccc43)[C@@H]2C[C@@H]1/C(=C\OC)C(=O)OC` [Rhynchophylline], for which the mean cell size turned out to be 12.38 ± 0.1.

In turn, `CCN1C[C@]2(OC(=O)c3ccccc3NC(C)=O)CC[C@H](OC)[C@@]34[C@@H]2C[C@@H]([C@@H]13)[C@@]1(O)C[C@H](OC)[C@H]2C[C@@H]4[C@]1(O)[C@H]2OC` [Lappaconitine] showed a mean cell size of 12.4 ± 0.3.

In turn, `C[N+](C)(C)CCCCCCCCCC[N+](C)(C)C` [Decamethonium Bromide] came in with a mean cell size of 12.47 ± 0.097.

`CN1C(=O)COc2c(C(=O)NC3CN4CCC3CC4)cc(Cl)cc21` (stereo not given) [Azasetron HCl]: the mean cell size turned out to be 12 ± 0.075.

In the case of `CN1[C@@H]2C[C@@H](OC(=O)[C@H](CO)c3ccccc3)C[C@H]1[C@@H]1O[C@@H]12` [Scopolamine HBr], the mean cell size was 12.5 ± 0.14.

On to `NCC(O)c1ccc(O)cc1` (racemic) [(+,-)-Octopamine HCl], for which the mean cell size was determined as 12.3 ± 0.14.

`CN(C)C(=O)Oc1cccc([N+](C)(C)C)c1` [Neostigmine Bromide] gave a mean cell size of 11.8 ± 0.15.

Molecule `C=C(C)[C@H]1Cc2c(ccc3c2O[C@@H]2COc4cc(OC)c(OC)cc4[C@@H]2C3=O)O1` [Rotenone (Barbasco)] yielded a mean cell size of 12.67 ± 0.1.

As to `CC[C@@]1(O)C(=O)OCc2c1cc1n(c2=O)Cc2cc3ccccc3nc2-1` [Camptothecin], the mean cell size was 12.3 ± 0.14.

Take `CC(=O)c1c(O)cc(C)oc1=O` [Sodium dehydroacetate]: the mean cell size was 12.3 ± 0.038.
